# Screens from PubChem BioAssay.
# The list is not random: actives were taken first. Their share in the collection is about 2.4%.
# Rango-impB inh: inhibitors of Rango-importin beta complex formation. 0.031% of 340,000 active. Rango CFP/YFP FRET sensor + importin beta, 45 min. Q14974. Potency, µM (titrated, usually from 92.2 µM); also: nearly all actives have a fitted effect of over 15% in size
#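 FRET biosensor (snurportin 1 IBB flanked by EYFP and cerulean), 50 nM, with compound 5 min, then 0.125 microM importin beta in PBS, 1 mM DTT, 0.02% Tween-20, 0.1% BSA. CFP/YFP ratio read after 45 min at room temperature; pre-read flags interference.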
# ClpP mod: qHTS Assay for Activators of ClpP; purified B. subtilis ClpP, FRET peptide cleavage, 20 min; 1.9% of 340,000 active; ATP-dependent Clp protease proteolytic subunit (Bacillus subtilis (strain 168)), P80244; Potency, µM (highest dose often 57.5 µM); active = well fitted falling curve with a large enough effect; inconclusive = small, poorly fitted or top-dose-only effect; inactive = no such curve, though single readings can be large or run the other way; also: the source files actives as falling curves though it sought activators and does not explain the sign; nearly all actives have a fitted effect of over 65% in size
#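 Purified B. subtilis ClpP, 10 microg/mL final in Tris/HCl pH8 with KCl, BSA, glycerol and Tween-20, cleaved an Abz/nitrotyrosine-quenched decapeptide. Fluorescence (ex 320, em 430) was read at 0 and 20 min at room temperature. Delta was normalized to 5.8 microM ADEP and DMSO/no-enzyme controls.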
# PTAP TSG101 blk: blocks PTAP/TSG101 interaction to inhibit HIV-1 budding | Q99816 | 340,000 tested, under 10 active | Fluorescence polarization, FITC-PTAP peptide / Tsg101 binding | Potency, µM (titrated, usually from 115 µM), usual class: inhibitors; active = well fitted inhibition curve with a large enough effect in the main read-out, with a control signal flat, not every such curve was filed as active; inconclusive = small, poorly fitted or top-dose-only effect, or effect the other way, or a change in a side signal; inactive = no such curve, though single readings can be large or run the other way
#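 Compounds were pin-transferred onto Tsg101 binding domain (10 uM final) in HEPES pH 7.5 buffer, then FITC-PTAP peptide was added at 50 nM final. After 20 min at RT, polarization reported peptide displacement across a qHTS concentration series.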
# Rango dissoc inh: inhibitors of RanGTP-induced Rango-importin beta complex dissociation; Biochemical FRET Rango-importin beta, RanGTP-induced dissociation; Potency, µM (series often up to 46.1 µM); 0.071% of 340,000 active; AID 540253; also: nearly all actives have a fitted effect of over 45% in size
#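 Compounds preincubate 5 min with complex of recombinant Rango and importin beta in PBS with 1 mM DTT. Ran (0.6 uM) loaded with 2 mM GTP plus 0.2 uM RCC1 starts dissociation; FRET is recorded 45 min later.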
# 12-LOX inh: blocks human arachidonate 12S-lipoxygenase | P18054 | purified 12hLO, xylenol orange hydroperoxide absorbance | Potency, µM (highest dose often 108 µM), actives largely listed as inhibitors | 1.1% of 580,000 active | AID 1671190; active = well fitted curve in the direction sought with a large enough effect; inconclusive = small, poorly fitted or top-dose-only effect, or another doubt; inactive = no such curve, though single readings can be large; an effect the other way counts as inactive or inconclusive
#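 Hydroperoxide product was detected by ferrous iron/xylenol orange as the 573 to 405 nm absorbance ratio. Arachidonic acid at 40 uM (final) was turned over for 30 min at room temperature by 150 nM human 12hLO, pH 7.0 Hepes buffer, after 15 min compound preincubation.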
# TDP1 inh: inhibitors of human tyrosyl-DNA phosphodiesterase TDP1; AID 485290; 0.28% of 350,000 active; Potency, µM (titrated, usually from 130 µM), most hits filed as inhibitors; recombinant TDP1, AlphaScreen DNA substrate cleavage; active = well fitted curve in the direction sought with a large enough effect; inconclusive = small, poorly fitted or top-dose-only effect, or another doubt; inactive = no such curve, though single readings can be large; an effect the other way counts as inactive or inconclusive; also: nearly all actives have a fitted effect of over 40% in size
#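 Compounds were preincubated with Tdp1 (1 nM final) for 15 min at room temperature before substrate (15 nM final) started a 5 min reaction; beads (10 ug/ml final) were then added for 10 min before AlphaScreen detection.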
# Hits are given with their value; i = inactive; ? = inconclusive; nt = no result given; [ ] = dose if it differs, or a comment. Unless noted, calls follow the shape of the full dose curve.
SMILES,Rango-impB inh,ClpP mod,PTAP TSG101 blk,Rango dissoc inh,12-LOX inh,TDP1 inh
Nc1ccc2nc(-c3cccs3)[nH]c2c1,i,10µM,i,i,i,i
Cc1ccc(NC(=O)CSc2nc3ccccc3c3nc(CCc4c(C)n[nH]c4C)nn23)cc1F,i,i,i,i,i,79µM
Cc1nc(-c2cccc(Cl)c2)n(CC(=O)Nc2ccccc2)c(=O)c1CCO,nt,nt,nt,nt,i,nt
COc1cccc(OCc2nc(C(=O)N3CC4C[C@@H]5CC3C[C@H](C4)C5)co2)c1,nt,nt,nt,nt,i,nt
CCCCCC(=O)N1C[C@H](n2cc(-c3ccc(F)cc3)nn2)[C@@H](O)C[C@@H]1c1ccc(Cl)cc1,nt,i,nt,nt,i,nt
O=C(N1CCCC(n2cc(-c3nc(-c4ccccc4)no3)nn2)C1)C1(c2ccccc2)CC1 (stereo unspecified),nt,nt,nt,nt,i,nt
CC1=C(C(=O)Nc2ccccc2)C(c2ccc(C)cc2)NC(=O)N1 (stereo unspecified),nt,nt,nt,nt,i,nt
CN(Cc1cc(Cl)cc(Cl)c1O)Cc1c(O)ccc2ccccc12,i,nt,i,i,?,nt
COCCCN1C(=O)N(Cc2nncn2C(C)C)C(=O)C12CCNCC2,nt,nt,nt,nt,18µM,nt
Cc1ccc(Nc2c(-c3ccccc3O)nc3cnccn23)cc1,?,nt,i,i,i,i
Cc1nnc(N/N=C/c2cccc(C(F)(F)F)c2)n1N,i,i,i,i,i,nt
COc1ccc(Br)cc1C1CC(=O)N2CN(C)CSC2=C1C#N (stereo unspecified),i,i,i,i,28µM,i
CN1CCN(CCCNC(=O)Cn2c(-c3cccs3)cc3ccccc32)CC1,nt,11.2µM,nt,nt,i,i
COc1cc(COc2ccc3c(C)c(Cc4ccccc4)c(=O)oc3c2C)cc(OC)c1OC,i,15.8µM,i,i,i,i
CC(NC(=O)c1ccc(-c2ccco2)cc1)c1ccccc1 (stereo unspecified),nt,nt,nt,nt,12.6µM,nt
O=C(NCc1ccccc1)Nc1cccn(Cc2ccc(Cl)cc2)c1=O,i,i,i,i,i,i
Nc1c2c(nc3ccc(Br)cc13)N(C1CCCCC1)CC2,nt,nt,nt,nt,nt,i
CC(=O)Nc1ccc(C(=O)Nc2ccc3sc(NC(=O)C(C)C)nc3c2)cc1,nt,nt,nt,nt,i,nt
CCOC(=O)CNC(=O)Nc1ccccc1C(=O)OC,i,28µM,i,i,i,i
COc1ccc(NC(=O)COC(=O)CCC2CCCC2)c(OC)c1,i,i,i,i,i,i
O=C(Nc1cccnc1)C1(c2cccc(F)c2)CCC1,nt,nt,nt,nt,i,nt
COc1ccc(-c2nnc(Nc3nc4c(OC)cccc4s3)o2)cc1,i,40µM,i,i,i,i
CC1CCc2c(sc(Nc3nc4c(F)cccc4s3)c2C(N)=O)C1 (stereo unspecified),?,?,i,?,44.7µM,i
CCOC(=O)c1cnc2c(C)cccc2c1Nc1ccccc1OCC,nt,nt,nt,nt,i,nt
Cc1ccc(C(=O)/C=C/c2ccc(-c3cc(Cl)ccc3Cl)o2)cc1,nt,nt,nt,nt,5µM,nt
SMILES,Rango-impB inh,ClpP mod,PTAP TSG101 blk,Rango dissoc inh,12-LOX inh,TDP1 inh
CCOC(=O)c1sc(C)c2c1NC1(CCCCC1)NC2=O,i,32µM,i,i,i,i
COC(=O)c1cc(=O)nc2sccn12,i,28µM,i,i,i,i
CC(C)Oc1ccccc1C1Nc2ccccc2C(=O)N1c1ccc2c(c1)OCCO2 (stereo unspecified),i,?,i,i,i,i
COc1cc(CN2CCN(Cc3ccc(C)cc3)CC2)cc(OC)c1,nt,nt,nt,nt,0.501µM,nt
COc1cc(NC(=O)Cn2ccn3nc4c(c3c2=O)CCCCC4)cc(OC)c1,nt,nt,nt,nt,i,nt
Cc1ccccc1C(=O)N1CCC2(CC1)NC(=O)N(c1cccc(F)c1)N2,nt,nt,nt,nt,1.78µM,nt
CCN(CC)CCCNC(=O)c1c2c(nc3ccccc13)C(=O)N(C1CCCCC1)C2,nt,14.1µM,nt,nt,i,i
O=C(NCc1cccs1)c1nn(-c2ccccc2)nc1CO,nt,i,nt,nt,i,i
Nc1ccccc1-c1ccc(Cl)cc1,i,i,i,i,i,nt
Fc1ccccc1CN1CCN(c2ncccn2)CC1,i,i,i,i,0.562µM,nt
CC(=O)Nc1ccc(C)cc1S(=O)(=O)N1CCCC1c1ccco1 (stereo unspecified),nt,nt,nt,nt,i,nt
O=C(NCc1ccccc1F)c1ccc2c(c1)CN(Cc1ccc3c(c1)CCO3)CCO2,nt,nt,nt,nt,i,nt
COc1ccccc1OCCNC(=O)CNC(=O)c1ccc2c(c1)OCO2,i,nt,i,i,i,i
COc1cc(/C=C(\C#N)c2nc3ccc(C)cc3[nH]2)cc([N+](=O)[O-])c1O,?,nt,i,i,45µM,i
O=C1C=C(c2ccccc2)C[C@H](c2cccs2)[C@H]1n1nnc([N+](=O)[O-])n1,i,i,i,i,50.1µM,i
COc1cccc(NC(=O)Cn2c(N3CCc4ccccc4C3)nc(C)cc2=O)c1,nt,nt,nt,nt,28µM,nt
CCc1nnc(NC(=O)Cc2c(C)nc(C)[nH]c2=O)s1,nt,nt,nt,nt,i,nt
CC(=O)C1=C(O)C(=O)N(c2cc(C(C)(C)C)on2)C1c1ccc(Br)cc1 (stereo unspecified),i,i,i,i,45µM,i
